Results from PubChem BioAssay (NCI).
Compounds without any hit were thinned out: in the full panel of roughly 83,000, 20% have a hit.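 Cells were grown in 96-well plates and exposed to the test compound at a single concentration for 48 hours; results are reported as percent growth, with values below 10 considered active.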 Activity calls are given as the source filed them.

Experiments:
Assay in all cases: NCI-60 one-dose screen, 48 h (100 = growth as untreated, 0 = no growth, -100 = all killed)
Conditions in all cases: 10 µM unless noted
[1] = tested on: HCT-15 colon
[2] = tested on: HT29 colon
[3] = tested on: SNB-75 CNS
[4] = tested on: SNB-19 CNS
[5] = tested on: U251 CNS
[6] = tested on: SK-MEL-5 melanoma
[7] = tested on: UACC-62 melanoma
[8] = tested on: LOX IMVI melanoma
[9] = tested on: SK-MEL-28 melanoma
[10] = tested on: PC-3 prostate

Measured: growth

O=c1c2cc(-c3ccccc3)sc2nc2sc(-c3ccccc3)nn12
inactive: [1] 103% | [2] 93.3% | [3] 113% | [4] 102% | [5] 92.1% | [6] 100% | [7] 109% | [8] 107% | [9] 107%

O=C1Nc2ccc(Br)cc2/C1=N/c1n[nH]c(=S)s1
inactive: [1] 99.1% | [2] 104% | [3] 74.5% | [4] 101% | [5] 96.2% | [6] 97.6% | [7] 93.2% | [8] 90.3% | [9] 114%

Oc1c(Cl)cc(Cl)c2ccc(Cn3cc(-c4cc(F)cc(F)c4)nn3)nc12
inactive: [1] 41.9% | [2] 68.5% | [3] 58.6% | [4] 94.1% | [5] 96.2% | [6] 98.5% | [7] 74.1% | [8] 20.8% | [9] 61.4%

O=C1/C(=C/c2ccc(F)cc2)COc2ccc(O)c(O)c21
active: [1] -27.7% | [5] 1.66% | [7] 7.26% | [8] -85.2%
inactive: [2] 13.5% | [3] 26.9% | [4] 33.4% | [6] 56.3% | [9] 44.1%

CC(=O)Cc1nsc(NC(=O)c2cc(-c3cc(Cl)cc(Cl)c3)oc2C)n1
inactive: [1] 99.4% | [2] 102% | [3] 84.1% | [4] 101% | [5] 93.2% | [6] 99.9% | [7] 88.7% | [8] 97% | [9] 103%

CN1C(=O)N(C)C2Nn3c(s/c(=C\c4ccc(C(F)(F)F)cc4)c3=O)=NC21 (stereo not given)
inactive: [1] 93.9% | [2] 109% | [3] 82.2% | [4] 95.2% | [5] 93.2% | [6] 99.5% | [7] 89.7% | [8] 95.7% | [9] 103%

Cc1cc(Cl)ccc1NC(=O)c1cc2ccccc2cc1O
inactive: [1] 13.2% | [2] 80.5% | [3] 38.1% | [4] 20% | [7] 19.1% | [8] 28.9% | [9] 41.6%
active: [5] -14% | [6] 8.89%

CN(Cc1ccc(C(F)(F)F)cc1)CC(O)C(=O)Nc1ccc(Cl)cc1 (stereo not given)
inactive: [3] 24.6% | [4] 31.4% | [7] 29.7% | [9] 85.8%
active: [1] -15.4% | [2] 1.26% | [5] -82.3% | [6] 8.39% | [8] -85.4%

CCN(CC)CCOc1ccc(-c2c(-c3ccccc3)c(=O)oc3ccccc23)cc1
inactive: [1] 72.2% | [2] 51.7% | [3] 81.8% | [4] 90.7% | [5] 85.5% | [6] 71.6% | [7] 82.7% | [8] 81.3% | [9] 98.6%

O=[N+]([O-])c1ccc(S(=O)(=O)N2CCN(C3=NS(=O)(=O)c4ccccc4N3c3ccccc3)CC2)cc1
inactive: [2] 110% | [3] 90.2% | [4] 101% | [5] 101% | [10] 87.4% | [6] 90.7% | [7] 98.2% | [8] 97.2% | [9] 135%

Nc1ncnc2c1N=C(c1ccc3c(c1)OCO3)CC(c1cccc(Nc3ccnc4cc(Cl)ccc34)c1)N2 (stereo not given)
inactive: [2] 27.8% | [3] 74.6% | [4] 58.2% | [5] 26.5% | [10] 54.2% | [6] 53.4% | [7] 57% | [8] 27.2% | [9] 91.3%

CC(C)(C)c1cc(-c2nc3ccc(N4CCN(S(C)(=O)=O)CC4)cc3[nH]2)cc(C(C)(C)C)c1O
inactive: [2] 81% | [3] 73.8% | [4] 104% | [5] 90.2% | [10] 91.7% | [6] 95.7% | [7] 94.5% | [8] 91.8% | [9] 94.3%

COc1cc(C(=O)n2nc(N3CCN(C)CC3)c3cc(N)ccc32)cc(OC)c1OC
inactive: [2] 86.8% | [3] 39.9% | [4] 35.2% | [5] 31.2% | [10] 50.1% | [6] 27.3% | [7] 26.2% | [9] 65.8%

O=C(CCCCC1CCSS1)Nc1ncnc2n[nH]c(-c3ccc(Oc4ccccc4)cc3)c12 (stereo not given)
inactive: [2] 88.3% | [3] 135% | [4] 114% | [5] 106% | [10] 90.2% | [6] 87.9% | [7] 70.4% | [9] 47%
active: [8] 5.87%
